Source: PubChem BioAssay
Active and inactive are the calls of the source.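 The calls were made as follows, unless noted: active = fluorescence slope after compound addition differing from the mean of all screened samples at 99.7% confidence, in either direction; inactive = the rest.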

Tests used:
[1] = inhibitors of TNFa-induced NFkB p65 translocation, primary screen, imaging, HUVEC, MLSMR starter and 10KST1 sets (AID 438;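 active = inhibition above 20% together with a positive visual image hit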;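 also: compound added about 3h40 before a 20 min TNFalpha stimulation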;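 as to inhibition: signal is the nuclear over cytoplasmic p65 intensity ratio per well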); conditions: HUVEC TNFa-induced p65 nuclear translocation; cell count: measured here: nuclei count (cytotoxicity indicator), at 2.08 µM; inhibition: at 2 µM, stronger effect = higher value, 0% TNFa-plus-vehicle, 100% no-TNFa wells
[2] = inhibitors of mutant huntingtin aggregation, primary screen, imaging, exon1htt(103Q)mCFP cells, high-content imaging (AID 483;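 active = visual image review flags a hit and inhibition of aggregation exceeds 20%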;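 also: compound exposure lasted 3 days before fixation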;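 as to nuclei count: percent of the per-plate median nuclei count of sample wells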); conditions: exon1htt(103Q)mCFP cell line, aggregate imaging, at 2 µM; inhibition of aggregation: stronger effect = higher value; nuclei count: measured here: cell count, toxicity
[3] = inhibitors of E-selectin induction by TNFa, primary screen, imaging, HUVEC, immunofluorescence, MLSMR starter and 10KST1 sets (AID 487;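 active = visually confirmed hit in the image check and inhibition above 20%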;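 as to inhibition: signal is fraction of cell area covered by stained E-selectin grains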;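 as to nuclei count: 100% = median nuclei count of all wells on the same plate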); conditions: HUVEC TNFalpha-induced E-selectin immunofluorescence imaging, at 2 µM; inhibition: stronger effect = higher value; nuclei count: measured here: cell number, toxicity
[4] = biological target: Voltage-gated potassium channel subunit beta-2 (Rattus norvegicus) (UniProt P62483); experiment: KvBeta enzyme negative modulators, primary screen, biochemical, NADPH fluorescence (AID 622;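 active = fluorescence slope higher than the sample average by over 3 SD, cut at about -0.22 in these data, passing the limit was not always enough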;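 also: slope of raw intensity against log time taken from 70 to 1610 s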); conditions: recombinant KvBeta, 4-cyanobenzaldehyde reduction, at 10 µM, stronger effect = higher value
[5] = biological target: Voltage-gated potassium channel subunit beta-2 (Rattus norvegicus) (UniProt P62483); experiment: KvBeta positive modulators, primary screen, biochemical, NADPH fluorescence (AID 623;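 active = NADPH fluorescence slope more negative than the mean of all samples by about 3 SD, 99.7% confidence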;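 also: fluorescence intensity change per second fitted from 20 to 320 s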); conditions: Recombinant KvBeta, NADPH fluorescence decrease slope, 10 min; at 10 µM; stronger effect = lower value
[6] = biological target: Alpha-2C adrenergic receptor (Homo sapiens) (UniProt P18825); experiment: modulators of alpha2C/GIRK thallium flux, primary screen, cell-based, HEK293 alpha2C/GIRK1/2 (AID 624); conditions: thallium flux BTC fluorescence, at 10 µM, actives lie on both sides;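 also: slope of fluorescence ratio to pre-addition baseline per second over 15 to 24 s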
[7] = inhibitors of Sendai virus-induced IRF3 signaling, primary screen, TLR/RLR signaling modifier project, cell-based, Sendai virus stimulus, luciferase, 10K MLSCN set (AID 602276;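 active = inhibition at or above 50% at 10 µM; inactive = inhibition below 50%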;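 also: firefly luciferase from ISG56 promoter only with Renilla not read in this screen; 0% = Sendai virus plus DMSO and 100% = medium plus DMSO without virus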); conditions: HEK293 RL24 IRF3 luciferase reporter, at 10 µM, stronger effect = higher value
[8] = inhibitors of poly I:C-induced TLR3 signaling, primary screen, cell-based, poly I:C stimulus, luciferase, 10K MLSCN set (AID 602277;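 active = inhibition of the reporter signal at or above 50%; inactive = inhibition below 50%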); conditions: HEK293-TLR3 RL24 IRF3 luciferase reporter, at 10 µM, stronger effect = higher value

Chain of Voltage-gated potassium channel subunit beta-2 (Rattus norvegicus) (P62483 whole entry, looked up): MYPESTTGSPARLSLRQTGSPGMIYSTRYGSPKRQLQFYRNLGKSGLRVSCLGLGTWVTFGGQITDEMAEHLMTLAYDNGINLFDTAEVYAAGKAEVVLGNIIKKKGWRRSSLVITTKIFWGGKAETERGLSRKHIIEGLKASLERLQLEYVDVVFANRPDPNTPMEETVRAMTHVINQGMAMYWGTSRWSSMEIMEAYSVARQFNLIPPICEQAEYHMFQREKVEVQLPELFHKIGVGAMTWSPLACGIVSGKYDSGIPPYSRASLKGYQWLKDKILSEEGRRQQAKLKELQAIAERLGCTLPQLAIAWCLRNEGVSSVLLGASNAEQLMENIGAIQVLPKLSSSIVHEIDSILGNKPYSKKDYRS
Chain of Alpha-2C adrenergic receptor (Homo sapiens) (P18825 whole entry, looked up): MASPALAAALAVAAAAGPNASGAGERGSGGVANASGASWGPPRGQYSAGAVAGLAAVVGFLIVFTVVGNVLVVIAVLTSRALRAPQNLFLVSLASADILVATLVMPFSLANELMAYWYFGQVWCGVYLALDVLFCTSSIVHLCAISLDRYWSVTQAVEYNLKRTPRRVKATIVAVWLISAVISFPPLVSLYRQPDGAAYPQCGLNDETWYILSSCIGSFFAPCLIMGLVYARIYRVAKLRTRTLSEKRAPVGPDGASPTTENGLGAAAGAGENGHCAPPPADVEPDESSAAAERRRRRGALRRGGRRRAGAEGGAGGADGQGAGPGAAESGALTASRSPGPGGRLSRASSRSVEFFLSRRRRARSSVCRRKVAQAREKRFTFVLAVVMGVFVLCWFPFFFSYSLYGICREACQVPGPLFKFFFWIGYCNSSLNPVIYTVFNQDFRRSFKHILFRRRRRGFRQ

Row | SMILES | cell count [1] | inhibition [1] | inhibition of aggregation [2] | nuclei count [2] [%] | inhibition [3] | nuclei count [3] [%] | fluorescence slope [4] | NADPH fluorescence slope [5] | slope [6] | inhibition [7] | inhibition [8]
1 | COc1ccc(CCNC(=O)CN(c2ccccc2OC)S(C)(=O)=O)cc1 | 723 | -3.4% (inactive) | 33.6% (inactive) | 87.7 | -41.9% (inactive) | 98.4 | -0.427 (inactive) | -0.000127 (inactive) | 0.00571 (inactive) | 15.7% (inactive) | 27.5% (inactive)
2 | CN(C)S(=O)(=O)N1CCN(C(=O)N(c2ccccc2)c2ccccc2)CC1 | 352 | -3.3% (inactive) | 0% (inactive) | 108 | -122% (inactive) | 117 | -0.366 (inactive) | -2e-09 (inactive) | 0.00704 (inactive) | -19.7% (inactive) | -15.1% (inactive)
3 | CCCn1c(SCC(=O)NC(C)(C)C)nnc1C(C)C | 603 | -6.3% (inactive) | 6.5% (inactive) | 102 | 19.4% (inactive) | 99.9 | -0.537 (inactive) | -0.000121 (inactive) | 0.00641 (inactive) | 13% (inactive) | 23.2% (inactive)
4 | O=C(c1ccc(CNc2c(N3CCCC3)c(=O)c2=O)cc1)N1CCc2ccccc2C1 | 535 | 2.3% (inactive) | -13.5% (inactive) | 100 | -18.6% (inactive) | 108 | -0.614 (inactive) | 2.4e-05 (inactive) | 0.00541 (inactive) | -7.92% (inactive) | 4.25% (inactive)
5 | CC(C)[C@H](NC(=O)NCc1ccc(Cl)cc1)C(=O)O | 190 | -16.4% (inactive) | 20.4% (inactive) | 70.5 | 11.6% (inactive) | 87.2 | -0.604 (inactive) | -3.7e-05 (inactive) | 0.00337 (inactive) | 13% (inactive) | 19.3% (inactive)
6 | COc1ccc(S(=O)(=O)Cc2ccc(C(=O)N3CCOCC3)o2)cc1 | 551 | -0.2% (inactive) | -10.7% (inactive) | 93 | -79.8% (inactive) | 105 | -0.615 (inactive) | -2.5e-05 (inactive) | 0.0067 (inactive) | 8.1% (inactive) | 19.3% (inactive)
7 | CC1(C)CC(=O)C(C=Nc2ccncc2)=C(O)C1 | 463 | 4.9% (inactive) | 3.3% (inactive) | 103 | -42.3% (inactive) | 120 | -0.607 (inactive) | 5e-06 (inactive) | 0.00629 (inactive) | -2.33% (inactive) | 10.3% (inactive)
8 | CCn1cc(C(=O)NCC2CCCO2)c(=O)c2cc(S(=O)(=O)N(C)C)ccc21 (stereo not drawn) | 767 | -2.4% (inactive) | -9.8% (inactive) | 105 | -50.6% (inactive) | 117 | -0.465 (inactive) | -8.2e-05 (inactive) | 0.00671 (inactive) | -12.7% (inactive) | 1.32% (inactive)
